Binding signal data for 8 sequences are collected here from publication PMC7862700, “An all-to-all approach to the identification of sequence-specific readers for epigenetic DNA modifications on cytosine”.

What all share (assay): DAPPL (digital affinity profiling via proximity ligation, sequencing); 10 mM Tris-HCl pH 7.5, 50 mM NaCl, 1 mM DTT, 4% glycerol, room temperature, 30 min; GST-TFs on glutathione beads, 16-mer random dsDNA library, 0.1% formaldehyde crosslink after washing; high values mean tight binding
Conditions in all cases: protein: recombinant; tags: N-terminal GST; dsDNA, one strand shown

Assay [1] concerns the target T1, FLI1 (Homo sapiens, UniProt Q01543 1-452).
T1 sequence: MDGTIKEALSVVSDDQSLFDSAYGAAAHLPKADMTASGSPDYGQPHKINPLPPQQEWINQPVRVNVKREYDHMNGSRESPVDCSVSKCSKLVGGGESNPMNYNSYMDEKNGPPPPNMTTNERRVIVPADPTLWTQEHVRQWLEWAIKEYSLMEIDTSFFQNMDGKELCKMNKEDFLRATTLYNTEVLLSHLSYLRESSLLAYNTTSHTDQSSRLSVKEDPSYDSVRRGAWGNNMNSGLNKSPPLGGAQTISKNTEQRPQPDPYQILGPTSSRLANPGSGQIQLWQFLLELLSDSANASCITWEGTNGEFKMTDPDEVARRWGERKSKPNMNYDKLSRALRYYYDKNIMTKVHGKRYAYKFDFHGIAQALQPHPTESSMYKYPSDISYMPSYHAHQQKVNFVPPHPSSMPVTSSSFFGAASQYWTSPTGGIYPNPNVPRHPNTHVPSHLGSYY
The method, boiled down: (§1)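 Sequencing on an Illumina NextSeq500 followed washing, crosslinking with 0.1% formaldehyde, proximity ligation (BsaI/T4 ligase, 1 h, 37 °C) and PCR amplification of pools that had been incubated for 30 min at room temperature with 200 nmole of a random double-stranded 16-mer DNA library in Tris/NaCl/DTT/glycerol buffer. Each pool held DNA-barcoded human transcription factors, expressed in yeast as GST fusions and captured on glutathione beads, plus a tag-only sample. Binding signal is a hexamer's read frequency for a factor divided by its frequency in the tag-only sample.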

For assay [2], the target named is T2, ELK1 (Homo sapiens, UniProt P19419 1-428).
T2 sequence: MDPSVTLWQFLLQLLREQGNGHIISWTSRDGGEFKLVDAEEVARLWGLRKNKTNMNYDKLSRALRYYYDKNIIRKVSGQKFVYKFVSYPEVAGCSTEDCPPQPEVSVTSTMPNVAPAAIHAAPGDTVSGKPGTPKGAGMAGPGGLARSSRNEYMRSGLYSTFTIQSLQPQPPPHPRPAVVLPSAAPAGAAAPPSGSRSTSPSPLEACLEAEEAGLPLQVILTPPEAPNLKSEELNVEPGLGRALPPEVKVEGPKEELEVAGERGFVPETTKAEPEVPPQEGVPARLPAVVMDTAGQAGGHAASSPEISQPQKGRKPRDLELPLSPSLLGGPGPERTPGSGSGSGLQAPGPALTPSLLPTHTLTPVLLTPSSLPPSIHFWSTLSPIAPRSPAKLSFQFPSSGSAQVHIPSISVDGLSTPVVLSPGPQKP
The method, boiled down: as §1

Assay [3] deals with T3, GABPA (Homo sapiens, UniProt Q06546 1-454).
T3 sequence: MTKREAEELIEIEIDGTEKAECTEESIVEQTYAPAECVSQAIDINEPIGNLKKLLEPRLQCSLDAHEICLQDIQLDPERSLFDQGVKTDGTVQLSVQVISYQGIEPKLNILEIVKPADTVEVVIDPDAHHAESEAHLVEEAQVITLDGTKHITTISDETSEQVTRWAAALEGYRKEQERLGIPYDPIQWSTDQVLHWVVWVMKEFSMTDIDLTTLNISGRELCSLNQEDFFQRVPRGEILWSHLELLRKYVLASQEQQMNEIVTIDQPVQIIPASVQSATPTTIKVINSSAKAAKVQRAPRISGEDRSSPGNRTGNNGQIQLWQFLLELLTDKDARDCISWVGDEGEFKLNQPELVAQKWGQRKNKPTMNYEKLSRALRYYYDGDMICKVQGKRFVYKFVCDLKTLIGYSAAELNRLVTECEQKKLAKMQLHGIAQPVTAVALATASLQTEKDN
The method, boiled down:
as §1

Assay [4] deals with T4, ERG (Homo sapiens, UniProt P11308 1-479).
T4 sequence: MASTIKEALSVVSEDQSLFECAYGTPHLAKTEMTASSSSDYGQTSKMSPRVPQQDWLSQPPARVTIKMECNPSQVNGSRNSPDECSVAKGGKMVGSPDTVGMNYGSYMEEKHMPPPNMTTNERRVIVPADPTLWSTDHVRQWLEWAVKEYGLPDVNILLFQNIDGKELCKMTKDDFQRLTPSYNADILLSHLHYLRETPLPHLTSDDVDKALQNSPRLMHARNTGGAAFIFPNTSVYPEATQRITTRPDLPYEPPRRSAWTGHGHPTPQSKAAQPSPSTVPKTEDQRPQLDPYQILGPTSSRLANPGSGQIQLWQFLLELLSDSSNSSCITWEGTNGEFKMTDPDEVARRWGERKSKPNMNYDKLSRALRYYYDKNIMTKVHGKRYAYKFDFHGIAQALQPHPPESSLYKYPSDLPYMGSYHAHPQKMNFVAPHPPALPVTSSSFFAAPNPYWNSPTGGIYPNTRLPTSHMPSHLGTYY
The method, boiled down:
as §1

Assay [5] addresses ELF1 (Homo sapiens, UniProt P32519 1-619). The method, boiled down:
as §1

The target of assay [6] is T5, EHF (Homo sapiens, UniProt Q9NZC4 1-300).
T5 sequence: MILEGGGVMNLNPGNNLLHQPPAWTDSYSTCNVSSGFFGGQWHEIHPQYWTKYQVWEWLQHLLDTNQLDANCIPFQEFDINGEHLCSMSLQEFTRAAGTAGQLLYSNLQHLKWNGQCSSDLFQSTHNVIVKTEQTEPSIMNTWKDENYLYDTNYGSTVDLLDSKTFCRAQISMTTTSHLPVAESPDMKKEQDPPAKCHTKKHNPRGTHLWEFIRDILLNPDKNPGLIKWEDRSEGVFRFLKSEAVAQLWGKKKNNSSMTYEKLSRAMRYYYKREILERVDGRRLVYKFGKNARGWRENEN
The method, boiled down:
as §1

Assay [7] concerns the target SPI1 (Homo sapiens, UniProt P17947 1-270). The method, boiled down: as §1
The target in assay [8] is SPIB (Homo sapiens, UniProt Q01892 1-262). The method, boiled down: as §1
Assay [9] concerns the target T6, ELK3 (Homo sapiens, UniProt P41970 1-407).
T6 sequence: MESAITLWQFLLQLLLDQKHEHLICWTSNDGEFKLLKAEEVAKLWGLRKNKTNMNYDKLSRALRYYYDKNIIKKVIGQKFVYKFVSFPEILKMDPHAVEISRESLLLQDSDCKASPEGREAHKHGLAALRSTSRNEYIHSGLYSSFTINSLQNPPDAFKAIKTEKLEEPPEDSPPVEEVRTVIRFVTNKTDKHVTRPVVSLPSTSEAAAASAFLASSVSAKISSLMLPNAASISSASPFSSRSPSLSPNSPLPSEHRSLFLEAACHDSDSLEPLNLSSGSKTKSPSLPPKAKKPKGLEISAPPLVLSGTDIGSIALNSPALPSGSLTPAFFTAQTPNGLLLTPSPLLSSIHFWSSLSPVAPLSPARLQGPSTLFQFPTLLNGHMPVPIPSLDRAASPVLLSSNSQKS
The method, boiled down: as §1

SPIB, sequence (Q01892 whole entry): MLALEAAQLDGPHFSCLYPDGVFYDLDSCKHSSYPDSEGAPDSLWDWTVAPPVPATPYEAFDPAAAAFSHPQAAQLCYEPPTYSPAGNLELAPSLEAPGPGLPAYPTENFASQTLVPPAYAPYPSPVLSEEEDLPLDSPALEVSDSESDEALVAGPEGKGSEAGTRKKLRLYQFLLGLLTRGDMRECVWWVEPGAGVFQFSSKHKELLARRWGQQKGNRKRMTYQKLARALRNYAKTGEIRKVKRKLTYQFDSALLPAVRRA
ELF1, sequence (P32519 whole entry): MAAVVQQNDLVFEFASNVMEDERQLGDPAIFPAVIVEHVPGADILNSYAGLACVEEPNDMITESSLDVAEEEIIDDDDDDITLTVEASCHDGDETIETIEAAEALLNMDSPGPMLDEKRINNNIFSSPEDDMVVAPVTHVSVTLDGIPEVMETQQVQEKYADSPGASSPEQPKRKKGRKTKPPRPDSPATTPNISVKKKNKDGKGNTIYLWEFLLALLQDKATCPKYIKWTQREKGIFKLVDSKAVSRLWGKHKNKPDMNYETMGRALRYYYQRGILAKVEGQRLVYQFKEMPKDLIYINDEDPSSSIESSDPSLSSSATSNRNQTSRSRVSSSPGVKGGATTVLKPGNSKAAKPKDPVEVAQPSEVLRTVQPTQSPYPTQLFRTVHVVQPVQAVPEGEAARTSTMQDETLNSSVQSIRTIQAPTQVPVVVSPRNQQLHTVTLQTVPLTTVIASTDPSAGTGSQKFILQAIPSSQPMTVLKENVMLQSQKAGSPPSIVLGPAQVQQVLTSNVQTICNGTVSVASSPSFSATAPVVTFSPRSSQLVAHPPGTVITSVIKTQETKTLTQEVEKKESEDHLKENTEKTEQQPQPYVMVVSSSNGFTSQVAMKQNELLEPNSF

For the sequence CTGAAT, the binding signal in assay [1] was 1.23 fold enrichment (6-mer frequency, TF over GST control); in assay [2], 1.37 fold enrichment (6-mer frequency, TF over GST control); in assay [3] it was 1.36 fold enrichment (6-mer frequency, TF over GST control); in assay [4] it was 1.36 fold enrichment (6-mer frequency, TF over GST control); in [5] it was 1.31 fold enrichment (6-mer frequency, TF over GST control); in assay [6], 1.31 fold enrichment (6-mer frequency, TF over GST control). The binding signal in [7] was 1.36 fold enrichment (6-mer frequency, TF over GST control); in [8], 1.26 fold enrichment (6-mer frequency, TF over GST control); in assay [9], 1.23 fold enrichment (6-mer frequency, TF over GST control).

With TCATCC, the binding signal was 1.4 fold enrichment (6-mer frequency, TF over GST control) in [1]; 1.38 fold enrichment (6-mer frequency, TF over GST control) in assay [2]; 1.39 fold enrichment (6-mer frequency, TF over GST control) in assay [3]; 1.36 fold enrichment (6-mer frequency, TF over GST control) in [4]; 1.41 fold enrichment (6-mer frequency, TF over GST control) in [5]; 1.38 fold enrichment (6-mer frequency, TF over GST control) in [6]. The binding signal in [7] is 1.34 fold enrichment (6-mer frequency, TF over GST control); in [8], 1.34 fold enrichment (6-mer frequency, TF over GST control); in assay [9], 1.43 fold enrichment (6-mer frequency, TF over GST control).

With AACCTT, the binding signal in assay [1] was 1.3 fold enrichment (6-mer frequency, TF over GST control); in assay [2], 1.25 fold enrichment (6-mer frequency, TF over GST control); in assay [3], 1.25 fold enrichment (6-mer frequency, TF over GST control); in [4] it was 1.26 fold enrichment (6-mer frequency, TF over GST control); in assay [5], 1.33 fold enrichment (6-mer frequency, TF over GST control); in [6], 1.33 fold enrichment (6-mer frequency, TF over GST control). The binding signal was 1.26 fold enrichment (6-mer frequency, TF over GST control) in assay [7]; 1.34 fold enrichment (6-mer frequency, TF over GST control) in [8]; 1.33 fold enrichment (6-mer frequency, TF over GST control) in assay [9].

With ACATTA, the binding signal is 1.17 fold enrichment (6-mer frequency, TF over GST control) in [1]; 1.16 fold enrichment (6-mer frequency, TF over GST control) in assay [2]; 1.17 fold enrichment (6-mer frequency, TF over GST control) in assay [3]; 1.08 fold enrichment (6-mer frequency, TF over GST control) in [4]; 1.19 fold enrichment (6-mer frequency, TF over GST control) in [5]; 1.17 fold enrichment (6-mer frequency, TF over GST control) in assay [6]. The binding signal in assay [7] is 1.06 fold enrichment (6-mer frequency, TF over GST control); in assay [8], 1.2 fold enrichment (6-mer frequency, TF over GST control); in assay [9], 1.08 fold enrichment (6-mer frequency, TF over GST control).

Turning to CCCTTA, the binding signal in assay [1] is 1.29 fold enrichment (6-mer frequency, TF over GST control); in assay [2] it was 1.24 fold enrichment (6-mer frequency, TF over GST control); in assay [3], 1.24 fold enrichment (6-mer frequency, TF over GST control); in assay [4] it was 1.28 fold enrichment (6-mer frequency, TF over GST control); in [5], 1.3 fold enrichment (6-mer frequency, TF over GST control); in assay [6] it was 1.32 fold enrichment (6-mer frequency, TF over GST control). The binding signal was 1.31 fold enrichment (6-mer frequency, TF over GST control) in assay [7]; 1.35 fold enrichment (6-mer frequency, TF over GST control) in assay [8]; 1.25 fold enrichment (6-mer frequency, TF over GST control) in assay [9].

As for AATGAC, the binding signal was 1.36 fold enrichment (6-mer frequency, TF over GST control) in [1]; 1.52 fold enrichment (6-mer frequency, TF over GST control) in assay [2]; 1.43 fold enrichment (6-mer frequency, TF over GST control) in assay [3]; 1.42 fold enrichment (6-mer frequency, TF over GST control) in assay [4]; 1.36 fold enrichment (6-mer frequency, TF over GST control) in [5]; 1.35 fold enrichment (6-mer frequency, TF over GST control) in [6]. The binding signal is 1.36 fold enrichment (6-mer frequency, TF over GST control) in assay [7]; 1.39 fold enrichment (6-mer frequency, TF over GST control) in assay [8]; 1.44 fold enrichment (6-mer frequency, TF over GST control) in assay [9].

As for CCCTCG, the binding signal in assay [1] is 1.23 fold enrichment (6-mer frequency, TF over GST control); in [2] it was 1.34 fold enrichment (6-mer frequency, TF over GST control); in assay [3] it was 1.38 fold enrichment (6-mer frequency, TF over GST control); in [4] it was 1.14 fold enrichment (6-mer frequency, TF over GST control); in assay [5] it was 1.34 fold enrichment (6-mer frequency, TF over GST control); in assay [6], 1.24 fold enrichment (6-mer frequency, TF over GST control). Also, the binding signal in [7] was 1.23 fold enrichment (6-mer frequency, TF over GST control); in [8], 1.34 fold enrichment (6-mer frequency, TF over GST control); in [9], 1.15 fold enrichment (6-mer frequency, TF over GST control).

Consider CCTAAG, for which the binding signal is 1.09 fold enrichment (6-mer frequency, TF over GST control) in assay [1]; 1.14 fold enrichment (6-mer frequency, TF over GST control) in [2]; 1.12 fold enrichment (6-mer frequency, TF over GST control) in assay [3]; 1.16 fold enrichment (6-mer frequency, TF over GST control) in assay [4]; 1.19 fold enrichment (6-mer frequency, TF over GST control) in assay [5]; 1.18 fold enrichment (6-mer frequency, TF over GST control) in [6]. Also, the binding signal in assay [7] is 1.06 fold enrichment (6-mer frequency, TF over GST control); in assay [8] it was 1.21 fold enrichment (6-mer frequency, TF over GST control); in assay [9], 1.17 fold enrichment (6-mer frequency, TF over GST control).
